According to article PMC4336329 (PLoS ONE, 2015):
The campaign covered roughly 310,000 compounds. About 14,000 (4.5%) showed an effect of 50% or more. Effects have a minus sign here. Many of the other results were omitted from the sample, so strong results are more common in it than they were.

What follows are molecules tested against human ether-à-go-go-related gene (hERG) potassium channel (human, UniProt Q12809) (assay: primary screen, population patch clamp on CHO cells stably expressing hERG; higher = less effect of the substance).
Sequence of human ether-à-go-go-related gene (hERG) potassium channel (Q12809 whole entry, looked up): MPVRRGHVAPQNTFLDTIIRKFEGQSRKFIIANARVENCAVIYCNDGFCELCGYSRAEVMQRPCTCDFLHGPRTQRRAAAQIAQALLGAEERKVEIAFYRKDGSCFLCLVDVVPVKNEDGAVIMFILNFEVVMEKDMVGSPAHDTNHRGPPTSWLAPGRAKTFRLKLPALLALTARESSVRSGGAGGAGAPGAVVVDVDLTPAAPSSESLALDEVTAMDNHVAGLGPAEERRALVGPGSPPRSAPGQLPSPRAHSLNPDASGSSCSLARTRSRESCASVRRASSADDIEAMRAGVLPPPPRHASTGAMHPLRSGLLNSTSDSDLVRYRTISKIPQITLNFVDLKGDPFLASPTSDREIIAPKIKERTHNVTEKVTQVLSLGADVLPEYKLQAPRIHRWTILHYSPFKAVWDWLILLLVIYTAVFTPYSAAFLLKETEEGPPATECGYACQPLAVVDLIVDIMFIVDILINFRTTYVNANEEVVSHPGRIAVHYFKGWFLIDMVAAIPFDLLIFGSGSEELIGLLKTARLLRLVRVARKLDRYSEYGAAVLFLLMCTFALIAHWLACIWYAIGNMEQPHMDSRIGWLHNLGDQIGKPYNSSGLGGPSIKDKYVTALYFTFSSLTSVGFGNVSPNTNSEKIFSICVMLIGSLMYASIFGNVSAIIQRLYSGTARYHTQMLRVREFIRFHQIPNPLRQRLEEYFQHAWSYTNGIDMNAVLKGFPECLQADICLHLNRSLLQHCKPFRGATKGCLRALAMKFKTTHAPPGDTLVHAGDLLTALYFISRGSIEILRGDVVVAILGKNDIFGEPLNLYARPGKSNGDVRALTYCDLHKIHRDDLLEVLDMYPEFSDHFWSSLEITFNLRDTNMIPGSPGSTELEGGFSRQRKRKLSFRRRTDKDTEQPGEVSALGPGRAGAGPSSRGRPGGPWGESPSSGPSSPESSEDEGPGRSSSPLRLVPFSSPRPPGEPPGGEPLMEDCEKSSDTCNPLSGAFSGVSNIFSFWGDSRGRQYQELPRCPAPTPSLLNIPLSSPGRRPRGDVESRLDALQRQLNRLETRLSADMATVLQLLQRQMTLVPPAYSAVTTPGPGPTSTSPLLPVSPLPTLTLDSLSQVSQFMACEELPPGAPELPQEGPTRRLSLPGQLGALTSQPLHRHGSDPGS
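Further: peak tail current of the secondary pulse compared with the same well before compound.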

Structure (SMILES)	hERG current change (%, negative = inhibition) at 10uM [%]
CCn1cc(CN2CCC(n3nccc3NC(=O)c3ccccc3C)CC2)c(C)n1	-37.9
CC(=O)N(Cc1cccnc1)Cc1cc2ccccc2[nH]c1=O	3.63
CC1CCN(S(=O)(=O)c2ccc3c(c2)N(CC(=O)NCCCN2C(C)CCCC2C)C(=O)CO3)CC1 (centres unmarked)	17.3
Nc1ccc(N=Nc2ccccc2)c2ccccc12	22.4
O=c1c2ccccc2ncn1-c1ccccc1[N+](=O)[O-]	11.9
COc1cc(NC(=O)CSCc2ccccc2)c(C(=O)O)cc1OC	11.2
Cc1csc(SCC(=O)Nc2sccc2C#N)n1	-0.612
O=C(CCNC(=O)C1CCN(S(=O)(=O)c2ccccc2)CC1)NCc1ccc(Cl)cc1	8.88
Cc1occc1C(=O)N1CCN(c2ccc(Cl)cc2)CC1	-4.41
COc1ccc(CSc2nc(C)[nH]c2[N+](=O)[O-])cc1[N+](=O)[O-]	4.63
COc1ccccc1NC(=O)CNc1ccc(F)c(Cl)c1	-11.7
Cc1ccc(C(=O)N2CCN(c3ncnc4c(-c5ccccc5)nsc34)CC2)cc1	18.1
Cc1ccc(S(=O)(=O)N2c3ccccc3CC2C)cc1 (centres unmarked)	13.4
COc1ccc(C(=O)C2CCCN(Cc3nc4ccccc4nc3C)C2)cc1OC (centres unmarked)	-84.9
CC(=O)c1cccc(CN2CCCC(C(=O)Nc3cccc(-n4cccn4)c3)C2)c1 (centres unmarked)	-23.9
CCOc1cccc(CN2CCCC(C(=O)c3cccc(C(F)(F)F)c3)C2)c1O (centres unmarked)	-67.9
Cc1ccccc1Nc1nc(N)nc(CSc2ccccc2)n1	-21
COc1ccc(C(C)=O)cc1COC(=O)CNC(=O)c1cc(C)cc(C)c1	-11.7
O=c1cc(Nc2cccc(Br)c2)[nH]c(=O)[nH]1	-11.5
CN(C)S(=O)(=O)c1ccc2c(c1)Cc1cc(S(=O)(=O)N(C)C)ccc1-2	20.1
COc1ccccc1N1CCN(CCN(C(=O)c2ccc(F)cc2)c2ccccn2)CC1.Cl	-78.8
Cn1c(SCC(=O)Nc2nccs2)nnc1C12CC3CC(CC(C3)C1)C2	-6.22
Cc1ccc(S(=O)(=O)N2CCOCC2)cc1C(=O)Nc1ccc2c(c1)CCC2	-10.6

Structure (SMILES)	hERG current change (%, negative = inhibition) at 10uM [%]
Cc1nnc(C)n1/N=C/c1ccc(-c2ccccc2Cl)o1	-11.3
CN(C)CCCNc1ncnc2oc(-c3ccccc3)c(-c3ccccc3)c12	-69.5
CCOc1ccc(-n2c(SCC(=O)OC)nc3sc4c(c3c2=O)CCN(C)C4)cc1	-0.924
O=C(O)c1ccc(COc2ccc([N+](=O)[O-])cc2)o1	23.2
CN(C)S(=O)(=O)c1cccc(C(=O)OCC(=O)Nc2sccc2C#N)c1	-2.79
CN(C(=O)c1ccccc1OCc1ccc(Cl)cc1)c1ccccc1	-7.03
O=C(CSc1nnc(-c2ccncc2)n1-c1ccccc1)Nc1ccc(C(=O)O)cc1	25.5
Cc1cc(=O)oc2cc(OCC(=O)OC(C)C(=O)NC3CCCC3)ccc12 (centres unmarked)	2.63
COc1cc(/C=N/NC(=O)c2ccccn2)ccc1OC(=O)c1ccccc1Br	-1.22
COc1ccc(NC(=O)Cc2ccccc2)cc1	4.36
CCN(CC)c1ccc2cc(C(N)=O)c(=O)oc2c1	9.31
Cc1cc(C)c(C(=O)COC(=O)c2nn(C)c(=O)c3ccccc23)cc1C	-30.4
O=C(N/N=C/c1cccs1)c1cnccn1	-1.91
c1ccc2c(c1)SCc1nnc(-c3ccncc3)n1-2	-2.6
COc1ccc(OC)c(CCNC(=O)CC2(CC3=NS(=O)(=O)c4ccccc4N3)CCCC2)c1	-11.2
Cc1onc(C(=O)N2CCN(Cc3ccccc3)CC2)c1[N+](=O)[O-]	-10.7
O=C(CCCCCCN1C(=O)c2ccccc2C1=O)N1CCC(c2ccccc2)C1 (centres unmarked)	-39.7
CCOc1ccc(C2NCCc3cc(OC)c(OC)cc32)cc1OC (centres unmarked)	12.3
Cn1c(=O)[nH]c(=O)c2c1nc(N1CCNCC1)n2Cc1cccc2ccccc12	-16.4
CCN(CC(=O)Nc1c(F)cccc1F)C(=O)CCc1nc2ccccc2c(=O)[nH]1	8.25
CC(C)CC(COCc1ccc(Cl)cc1)N1CCN(C(=O)c2ccc(C(F)(F)F)cc2)CCC1=O (centres unmarked)	-44.5
CC#CCCc1nc2ccccc2c(=O)n1N	15.9
COc1ccc2oc(C(=O)NCc3ccco3)c(C)c2c1	8.36

Structure (SMILES)	hERG current change (%, negative = inhibition) at 10uM [%]
O=C(CCC(=O)N(CC(=O)NC1CCCCC1)c1ccc(F)cc1)Nc1nccs1	-73.7
CCOC(=O)C1CCN(C(=O)C2CCN(c3nc4ccc(OC)cc4s3)CC2)CC1	-67.6
COC(=O)Cc1ccc(NC(=S)N2CCCC(C)C2)cc1 (centres unmarked)	12.7
Cc1cc(C)nc(/N=C(\N)Nc2ccc(SC(F)F)cc2)n1	-74.7
Cc1csc(NC(=O)c2ccc3c(c2)OCO3)n1	-0.0676
CCN(CC)C(=O)C1CCCN(c2ccc([N+](=O)[O-])cc2/C=N/NC(=O)c2cccc([N+](=O)[O-])c2)C1 (centres unmarked)	-55.3
Cc1cccc(NC(=S)NCc2ccc3c(c2)cc(C)n3C)c1C	-9.2
CCc1ccc(C(=O)Nc2cc3c(cc2Cl)OCCCO3)cc1	23.5
O=C(c1nn(-c2ccccc2)c(=O)c2ccccc12)N1CCN(c2ccccn2)CC1	-16.5
NC(=O)c1ncc(C(F)(F)F)cc1Oc1ccc(C(F)(F)F)cc1	24.9
COC(=O)C(C(=O)OC)C(C[N+](=O)[O-])c1ccc(OC)c(OC)c1 (centres unmarked)	-22.7
CCCn1c(NC(=O)c2cccc(C)c2C)nc2ccccc21	-26.7
OCCC1CN(Cc2nc3ccccc3s2)CCN1C1CCCCC1 (centres unmarked)	-60
CCOc1ccc(CN2CCN(S(=O)(=O)c3ccc(NC(C)=O)cc3)CC2)cc1.O=C(O)C(=O)O	-50.4
COc1ccc(NS(=O)(=O)c2ccc(N3CCOCC3)c(NC(=O)c3ccccc3Br)c2)cc1	-11.2
CC1CC(c2ccccc2)n2nc(N3C(=O)c4ccccc4C3=O)nc2N1 (centres unmarked)	12.4
C=CCNC(=S)N1CCN(CCN=CC2=C(O)CC(c3ccc(Cl)cc3)CC2=O)CC1 (centres unmarked)	-66.4
COC(=O)c1ccc(CN2CCCC(CNC(=O)Cc3ccc(OC)cc3)C2)cc1 (centres unmarked)	-14.7
O=C(c1ccc2c3c(cccc13)CC2)C1CCCN(C(=O)c2cccnc2)C1 (centres unmarked)	-19.4
O=C(O)C1CSC(c2ccccc2Cl)N1C(=O)c1ccc(Cl)cc1 (centres unmarked)	14.9
O=C(O)c1ccc(NCc2nc3ccccc3n2Cc2ccccc2)cc1	-4.61
Fc1ccc(CSc2ccc3nnc(-c4cccs4)n3n2)cc1	17.1
Cn1cccc1-c1nc2ccc(NC(=O)c3ccccc3)cc2[nH]1	-39.3

Structure (SMILES)	hERG current change (%, negative = inhibition) at 10uM [%]
CC1CCC(C(C)C)C(OC(=O)Cn2c(-c3ccc(Br)cc3)[n+](C)c3ccccc32)C1.[Cl-] (centres unmarked)	-78.3
O=C(NC(=S)Nc1ccc(CN2CCOCC2)cc1)c1ccc([N+](=O)[O-])cc1	-13
N#CCCN(Cc1cccnc1)C(=O)Nc1cccc(Cl)c1	-10.9
O=C(Nn1cc(C(=O)N2CCN(c3ccccc3F)CC2)c2ccccc2c1=O)c1cnccn1	2.84
CC1=NN(c2ccc(Cl)cc2)C(=O)C1	3.77
Cc1nn(CCCC(=O)NCc2ccc(Cl)cc2)c(C)c1[N+](=O)[O-]	-41.9
Cc1onc(-c2ccccc2)c1C(=O)OCc1nnc(-c2ccc([N+](=O)[O-])cc2)o1	-71.5
O=C(NCCN1CCOCC1)c1ccc2c(c1)ncn2C1CCCC1	-6.39
c1ccc(N2CCN(c3ncnc4sc5c(c34)CCC5)CC2)cc1	12.4
CCOC(=O)C(C)Oc1ccc2c(C)cc(=O)oc2c1C(C)=O (centres unmarked)	-13.8
CCOc1ccc(CN2CCCC(N3CCN(c4ccc(OC)cc4)CC3)C2)cc1 (centres unmarked)	-64
O=C(Nc1ccc2c(c1)OCO2)C1CC(c2ccccc2Cl)=NO1 (centres unmarked)	-12.7
O=C(CCCN1C(=O)c2ccccc2C1=O)NCC1CCCO1 (centres unmarked)	12.2
Cc1ccc(C)c(-n2cc(CNCCCn3cccn3)c(-c3ccccc3)n2)c1	-64.9
Cn1c(CCN2CCOCC2)nc2cc(NC(=O)COc3ccccc3)ccc21	-15.1
CSc1ccc(CN2CCN(C(=O)c3ccc([N+](=O)[O-])cc3)CC2)cc1.O=C(O)C(=O)O	-77.2
CCOc1nc2cnccc2n(CC(=O)Nc2ccccc2F)c1=O	26.4
Cc1ccc(S(=O)(=O)N2CCOCC2)cc1NC(=O)CSc1nnc2cc(C)c3ccccc3n12	-61.8
COc1ccc2cc(C3(C)NC(=O)NC3=O)ccc2c1 (centres unmarked)	-0.239
COc1cccc2[nH]c3c(N4CCN(Cc5ccc6c(c5)OCO6)CC4)ncnc3c12	-17.3
